BAZ2B inh: inhibitors of human BAZ2B bromodomain; Potency, µM (top dose mostly 114 µM), for inactives: at the top dose activity change, negative = inhibition, actives largely listed as inhibitors; hit rate 4.4% among 360,000; AID 504333; AlphaScreen BAZ2B-H3K14Ac peptide displacement; also: % is scaled to controls: 0 for no effect and ±100 for the full control effect; nearly all actives have a fitted effect of over 60% in size
Target sequence (Q9UIF8 whole entry, looked up): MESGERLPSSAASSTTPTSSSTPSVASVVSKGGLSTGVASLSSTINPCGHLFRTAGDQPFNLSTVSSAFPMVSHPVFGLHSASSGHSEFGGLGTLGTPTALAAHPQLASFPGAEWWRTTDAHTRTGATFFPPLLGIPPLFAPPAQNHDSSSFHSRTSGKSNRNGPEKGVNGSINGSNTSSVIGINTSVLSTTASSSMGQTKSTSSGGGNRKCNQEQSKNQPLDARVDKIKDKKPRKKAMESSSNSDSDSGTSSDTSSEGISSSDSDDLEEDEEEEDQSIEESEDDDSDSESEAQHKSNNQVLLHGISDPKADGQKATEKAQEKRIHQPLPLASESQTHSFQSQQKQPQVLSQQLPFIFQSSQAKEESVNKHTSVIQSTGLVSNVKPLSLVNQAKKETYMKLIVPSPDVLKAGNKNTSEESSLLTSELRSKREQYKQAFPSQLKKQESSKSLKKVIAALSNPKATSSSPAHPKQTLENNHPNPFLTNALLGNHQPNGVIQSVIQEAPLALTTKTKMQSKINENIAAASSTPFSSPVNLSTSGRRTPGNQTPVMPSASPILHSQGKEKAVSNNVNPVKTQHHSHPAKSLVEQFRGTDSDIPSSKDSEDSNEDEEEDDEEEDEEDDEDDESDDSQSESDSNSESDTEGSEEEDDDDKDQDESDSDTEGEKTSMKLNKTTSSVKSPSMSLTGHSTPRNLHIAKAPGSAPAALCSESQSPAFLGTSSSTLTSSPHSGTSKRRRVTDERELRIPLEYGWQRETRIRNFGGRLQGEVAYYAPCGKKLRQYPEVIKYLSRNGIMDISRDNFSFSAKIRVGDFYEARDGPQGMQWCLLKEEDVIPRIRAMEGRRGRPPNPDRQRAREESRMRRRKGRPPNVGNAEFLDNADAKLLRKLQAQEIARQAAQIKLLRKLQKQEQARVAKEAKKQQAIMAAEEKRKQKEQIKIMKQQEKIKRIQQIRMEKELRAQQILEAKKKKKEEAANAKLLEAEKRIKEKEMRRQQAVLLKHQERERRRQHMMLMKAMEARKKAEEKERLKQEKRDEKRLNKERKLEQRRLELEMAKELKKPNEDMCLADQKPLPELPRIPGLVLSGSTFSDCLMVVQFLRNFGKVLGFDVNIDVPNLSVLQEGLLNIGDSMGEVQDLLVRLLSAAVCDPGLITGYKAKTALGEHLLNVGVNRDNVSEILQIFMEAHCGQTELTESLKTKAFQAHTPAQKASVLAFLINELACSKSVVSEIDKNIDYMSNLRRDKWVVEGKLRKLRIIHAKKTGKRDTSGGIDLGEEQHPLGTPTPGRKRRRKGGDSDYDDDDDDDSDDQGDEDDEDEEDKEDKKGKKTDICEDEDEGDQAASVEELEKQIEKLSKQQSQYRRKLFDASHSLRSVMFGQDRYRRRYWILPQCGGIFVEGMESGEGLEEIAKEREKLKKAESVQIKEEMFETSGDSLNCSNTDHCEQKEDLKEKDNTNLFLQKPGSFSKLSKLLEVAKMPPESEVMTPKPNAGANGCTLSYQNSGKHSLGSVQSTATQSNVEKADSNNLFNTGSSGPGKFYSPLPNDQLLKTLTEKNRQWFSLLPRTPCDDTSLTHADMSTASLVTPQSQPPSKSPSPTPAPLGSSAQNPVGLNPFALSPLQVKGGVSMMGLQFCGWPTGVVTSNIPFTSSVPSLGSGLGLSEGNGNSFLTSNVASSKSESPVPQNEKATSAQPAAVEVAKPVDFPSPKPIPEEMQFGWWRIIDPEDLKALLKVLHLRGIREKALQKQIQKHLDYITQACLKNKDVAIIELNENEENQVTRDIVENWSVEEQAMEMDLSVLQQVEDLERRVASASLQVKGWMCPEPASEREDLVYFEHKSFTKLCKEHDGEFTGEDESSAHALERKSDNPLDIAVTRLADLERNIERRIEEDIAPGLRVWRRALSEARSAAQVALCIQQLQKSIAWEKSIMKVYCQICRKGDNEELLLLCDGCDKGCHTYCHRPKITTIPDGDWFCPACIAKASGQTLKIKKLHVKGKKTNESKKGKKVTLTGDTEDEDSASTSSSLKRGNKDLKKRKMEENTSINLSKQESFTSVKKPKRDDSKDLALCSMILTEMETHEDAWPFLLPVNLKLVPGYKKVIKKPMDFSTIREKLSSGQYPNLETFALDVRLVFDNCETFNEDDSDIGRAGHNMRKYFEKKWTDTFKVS
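In this displacement format the biotinylated H3(5-23) peptide acetylated at Lys14 serves as ligand at 50 nM, with BAZ2B at 50 nM in PBS pH 7.4 containing 0.01% Tween-20. Donor and acceptor beads are 10 ug/mL final.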
GLS inh: blocks human kidney-isoform glutaminase activity | hit rate 0.21% among 410,000 | GLS enzymatic activity, qHTS titration | Potency, µM (top dose mostly 45.5 µM), inactives show top-dose activity change, negative = inhibition, usual class: inhibitors; also: % is scaled to controls: 0 for no effect and ±100 for the full control effect
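Assay buffer: 45 mM KH2PO4 pH 8.2, 0.02% Tween-20. hKGA acts on L-glutamine (1 mM solution added); product glutamate is reported by an oxidase/peroxidase Amplex Red coupling, with fluorescence taken at baseline and 30 min.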
G9a inh: G9a (human) methyltransferase inhibition | Q96KQ7 | G9a H3K9 monomethylation, AlphaScreen, 2 h | Potency, µM (doses to about 102 µM), inactives show top-dose activity, negative = inhibition, actives largely listed as inhibitors | hit rate 8.8% among 350,000 | AID 504332; also: % is scaled to controls: 0 for no effect and ±100 for the full control effect; nearly all actives have a fitted effect of over 75% in size
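Compounds were preincubated with 20 nM G9a for 15 min, after which biotinylated H3K9 peptide (500 nM) and SAM (20 uM) started a 2 h room-temperature reaction. Monomethylated product was quantified by antibody-based AlphaScreen chemiluminescence.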
HP1b chromo inh: HP1-beta chromodomain-methylated histone interaction inhibition; AlphaScreen HP1-beta / biotin-H3K9me3 peptide binding; Potency, µM (titrated, usually from 114 µM), for the others: top-dose activity change, negative = inhibition, actives largely listed as inhibitors; hit rate 0.56% among 390,000; AID 540317; also: nearly all actives have a fitted effect of over 70% in size
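HP1-beta protein (50 nM final) preincubated 30 min at room temperature with biotinylated H3(1-18)K9me3 peptide (50 nM) in PBS pH 7.4, 0.01% Tween-20, then compound added for 30 min. AlphaScreen streptavidin donor/nickel chelate acceptor beads (10 ug/mL final), 30 min dark, luminescence read.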
JMJD2A Tudor inh: inhibitors of human JMJD2A Tudor domain; O75164; AlphaScreen JMJD2A-Tudor / H3K4me3 peptide binding; Potency, µM (doses to about 114 µM), inactives show top-dose activity change, negative = inhibition, usual class: inhibitors; hit rate 4.4% among 390,000; AID 504339; also: % is scaled to controls: 0 for no effect and ±100 for the full control effect; nearly all actives have a fitted effect of over 50% in size
The depositor's hits bear a star; u = inconclusive; x = not tested or not shown; [ ] = another dose, or the depositor's remark. Compounds with a hit are over-represented: about 10% of the library has one in this group of screens. Calls follow the shape of the dose curve; as a rule, active = well fitted curve in the direction sought with a large enough effect; inconclusive = small, poorly fitted or top-dose-only effect, or another doubt; inactive = no such curve, though single readings can be large; an effect the other way counts as inactive or inconclusive. Potency is read from the fitted curve at half-maximal effect.

SMILES	BAZ2B inh	GLS inh	G9a inh	HP1b chromo inh	JMJD2A Tudor inh
CCc1ccc(NC(=O)c2noc3c2CCC3)cc1	50.1µM*	-15.1%	19.8%[12.7 µM]	-16.1%	56.2µM*
COc1ccc(CCNCC(=O)Nc2ccc(C)c(S(=O)(=O)N(C)C)c2)cc1OC	22.4µM*	5.9%	22.4µM*	-19.8%	u
CC(=O)C[C@H](O)CC(=O)[C@@H]1OC(=O)CCCCCCc2ccccc21	-7.1%	-8.1%	3.0%[2.33 µM]	54.0%	-8.5%
COc1ccc(Cc2nc(-c3ccc(Br)o3)no2)cc1OC	1.8%	0.9%	50.1µM*	41.0%	-6.3%
Cc1ccc(/C=N/NC(=O)c2cccnc2)o1	-18.2%	-4.1%	-3.6%	38.6%	-16.1%
COc1ccc2nc(NC(=O)CSc3nc(SC)ns3)sc2c1	-9.0%	0.7%	20µM*	16.6%	-8.0%
CCN1CCN(c2ncc3c(n2)CCN(Cc2ccc(OC)c(OC)c2)C3)CC1	-25.5%	9.4%	-24.0%[12.7 µM]	22.7%	-25.5%
Cc1nnc(SCC2=C(C(=O)O)N3C(=O)C(NC(=O)Cc4ccccc4)C3SC2)s1 (centres undefined)	u	-12.1%	u	34.9%	-5.7%
CCC(=O)N/N=C/c1ccc(OS(=O)(=O)c2ccccc2)cc1	-2.9%	-0.9%	20.8%[59 µM]	33.8%	3.3%
CN(Cc1ccccc1F)C(=O)C1CCCN(C(=O)c2ccc(Cl)cc2)C1 (centres undefined)	0.5%	-0.6%	-32.7%	21.6%	-1.4%
COCC(=O)N(C)C1(c2nnnn2CCOC(=O)Nc2cccc3ccccc23)CCCC1	-38.2%	-7.1%	-36.1%[12.7 µM]	0.5%	u
O=C(CN1CCC(n2nnc3cc(F)ccc32)CC1)NCc1ccco1	79.4µM*	1.4%	u	12.4%	-23.5%
CSc1nnc(CNS(=O)(=O)c2ccc(Br)cc2)n1C	-12.4%	-2.1%	13.9%	31.8%	0.4%
O=C(Nc1cccc(-c2nc3ncccc3o2)c1)c1ccccc1	-16.1%	-3.2%	4.6%[59 µM]	21.9%	-2.0%
COCCN1CCN(Cc2nc(Cc3ccc(OC)c(OC)c3)no2)CC1	-15.3%	0.5%	-30.2%	25.4%	-5.6%
Cc1cccc2c1c(N=NC(N)=S)c(O)n2C1OC(CO)C(O)C(O)C1O (centres undefined)	-0.2%	9.5%	35.5µM*	28.7%	-1.7%
S=C(N/N=C/c1ccc2ncccc2c1)Nc1cccnc1	-25.1%	18.4%	u	33.8%	1.4%
CCOc1ccc(OCC)c(C2C(C#N)=C(N)N(c3cccnc3)C3=C2C(=O)CC(C)(C)C3)c1 (centres undefined)	u	-3.3%	50.1µM*	40.6%	-9.7%
Cc1ccc(-c2nc(S(=O)(=O)c3ccc(C)cc3)c(N(C)C)o2)cc1	u	0.1%	10µM*	-12.3%	u
COC(=O)c1ccccc1-c1ccc(C(c2c(C)[nH][nH]c2=O)c2c(C)[nH][nH]c2=O)o1	-11.3%	13.2%	2.0%	0.6%	-28.9%
COCCN(C(=O)CSc1nnc(-c2cccs2)n1N)c1c(N)n(Cc2ccccc2)c(=O)[nH]c1=O	-3.5%	1.0%	56.2µM*	49.8%	-5.5%
COc1ccc(CSCCc2n[nH]c(=S)n2-c2ccccc2)cc1	u	3.9%	u	-2.8%	50.1µM*
CSCCC(NC(=O)OCc1ccccc1)C(=O)O (centres undefined)	-6.2%	5.4%	-45.6%[59 µM]	22.0%	-8.2%
O=C(N/N=C/c1cccc([N+](=O)[O-])c1)c1ccc(CN2CCOCC2)cc1	-2.4%	4.2%	-6.5%[59 µM]	45.0%	-25.4%
S=c1[nH]nc(C2CCCCC2)n1/N=C/c1ccc(Br)s1	9.9%	u	8.91µM*	25.7%	-21.8%
SMILES	BAZ2B inh	GLS inh	G9a inh	HP1b chromo inh	JMJD2A Tudor inh
C#CCOCCOCCOCCNc1nc(N2CCN(C(=O)CCCCCCCCCCNC(=O)[C@H](CCCCN)n3cc(C[C@@H](C)CC)nn3)CC2)nc(N2CCN(C(=O)CCCCCCCCCCNC(=O)[C@H](CCCCN)n3cc(C[C@@H](C)CC)nn3)CC2)n1	x	u	x	70.8µM*	50.1µM*
Cc1ccc(C(=O)Oc2cc(-c3ccccc3)no2)cc1	-2.1%	-0.1%	3.6%	35.4%	4.8%
N[C@@H](C(=O)N[C@@H]1C(=O)N2C(C(=O)O)=C(CSc3cn[nH]n3)CS[C@H]12)c1ccc(O)cc1	x	6.31µM*	x	x	x
CCCCCOCC1CC(C/C(C)=N/Nc2nc(-c3ccccc3)cs2)C(=O)O1 (centres undefined)	u	-0.6%	39.8µM*	2.8%	u
O=S(=O)(c1ccc(S(=O)(=O)N(Cc2ccccc2)Cc2ccco2)cc1)N1CCCC1	x	-3.5%	x	18.9%	-9.4%
CCc1ccc(CN(C(=O)c2ccco2)C2CCS(=O)(=O)C2)cc1 (centres undefined)	2.0%	-1.1%	u	12.3%	22.4µM*
CCn1c(CNc2cccc(C(F)(F)F)c2)n[nH]c1=S	-10.9%	-16.0%	x	22.0%	50.1µM*
CS(=O)(=O)N(CC(=O)NCC1CCCO1)c1cccc([N+](=O)[O-])c1 (centres undefined)	-5.6%	-10.3%	11.6%	46.8%	-4.1%[57.1 µM]
Cc1cccc(C)c1N/C=C/c1onc(C)c1[N+](=O)[O-]	5.2%	12.2%	1.8%[59 µM]	13.3%	-11.2%
N#CC1=C(N)Oc2c(ccc3ccccc23)C1c1ccsc1 (centres undefined)	-9.5%	u	44.7µM*	2.9%	-24.7%
COc1cc(NS(=O)(=O)c2ccc3c(c2)CCCN3C(C)=O)cc(OC)c1OC	-0.1%	13.8%	9.0%[59 µM]	22.3%	-4.8%
CCCN(CCC)CCNC(=O)C1CCN(c2nc3ccc(CC)cc3s2)CC1	-6.6%	7.8%	-29.9%[59 µM]	6.2%	-17.4%
COc1ccc(Nc2nnc(-c3ccncc3)s2)cc1Cl	-13.6%	0.1%	8.91µM*	164.3%	-13.4%
O=[N+]([O-])c1cc(C(F)(F)F)cc([N+](=O)[O-])c1NCCNC(=S)Nc1cccc(F)c1	17.8µM*	-2.9%	u	-25.0%	39.8µM*
Cc1ccc2c(c1)=C(c1sc(N(C)c3ccc(O)cc3)nc1O)C(=O)N=2	-19.5%	4.0%	44.7µM*	9.1%	-3.4%
Cc1cccc(CSc2nnc(-c3ccccn3)n2N)c1	35.5µM*	0.2%	14.1µM*	25.2%	50.1µM*
Cc1ccoc1C(=O)NCCNc1ccc(Cl)cc1[N+](=O)[O-]	44.7µM*	1.7%	17.8µM*	u	u
O=C(Cn1ncc2c(Cl)cccc21)NCc1cccc(Br)c1	-20.4%	-5.5%	-24.0%[59 µM]	25.8%	2.0%
COc1cc(NC(=O)C2C3C=CC(C3)C2C(=O)O)c(OC)cc1Cl (centres undefined)	0.3%	9.3%	11.2µM*	18.8%	-17.8%
Cc1ccccc1C(=O)Nc1ccc(N2CCCC2)cc1	u	27.9%	3.16µM*	-12.7%	28.2µM*
CC1CN(Cc2c(O)ccc3c(=O)c(-c4ccccc4Cl)coc23)CC(C)O1 (centres undefined)	-35.4%	16.2%	-0.7%	10.5%	-9.6%
CC(C)C(=O)N1CCN(c2cc(N3CCN(C)CC3)c(F)cc2[N+](=O)[O-])CC1	-38.9%	0.3%	u	-2.6%	-23.3%
O=S(=O)(NCc1ccc(Cl)cc1)c1ccc2[nH]c3c(c2c1)CCCC3	11.0%	7.9%	-1.8%[59 µM]	-19.0%	u
Cc1ccc(C(=O)Nc2nccs2)cc1	-1.0%	4.1%	7.4%	42.0%	-2.9%
CNC(=S)NCc1ccc2[nH]c(C)cc2c1	x	0.6%	-25.6%	-5.8%	u
CCOc1cc(C2C(C(=O)Nc3ccccc3)=C(C)Nc3ncnn32)cc(Br)c1O (centres undefined)	79.4µM*	5.4%	10µM*	12.2%[57 µM]	u

Screening data from PubChem.
